Gal4-VP16 FLuc – VP16 counterscreen qHTS for inhibitors of ROR gamma transcriptional activity; Drosophila S2 Gal4-VP16 UAS-luciferase, luminescence, 20 h; Potency, µM (top dose mostly 53.6 µM), inactives show at the top dose activity, negative = inhibition, actives largely listed as inhibitors; 310,000 tested, 3.5% active;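 also: Gal4-VP16 expression switched on by copper sulfate through the metallothionein promoter; potency is read from the fitted curve at half-maximal effect; nearly all actives have a fitted effect of over 50% in size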
RORgamma inh – qHTS for inhibitors of ROR gamma transcriptional activity | Drosophila S2 Gal4-RORgamma UAS-luciferase reporter, 20 h | Potency, µM (highest dose often 53.6 µM), without a hit: at the top dose activity change, negative = inhibition, most hits filed as inhibitors | 310,000 tested, 5.4% active; also: potency is read from the fitted curve at half-maximal effect; nearly all actives have a fitted effect of over 60% in size
Target sequence (P51450 whole entry, looked up, the tested form may be a part): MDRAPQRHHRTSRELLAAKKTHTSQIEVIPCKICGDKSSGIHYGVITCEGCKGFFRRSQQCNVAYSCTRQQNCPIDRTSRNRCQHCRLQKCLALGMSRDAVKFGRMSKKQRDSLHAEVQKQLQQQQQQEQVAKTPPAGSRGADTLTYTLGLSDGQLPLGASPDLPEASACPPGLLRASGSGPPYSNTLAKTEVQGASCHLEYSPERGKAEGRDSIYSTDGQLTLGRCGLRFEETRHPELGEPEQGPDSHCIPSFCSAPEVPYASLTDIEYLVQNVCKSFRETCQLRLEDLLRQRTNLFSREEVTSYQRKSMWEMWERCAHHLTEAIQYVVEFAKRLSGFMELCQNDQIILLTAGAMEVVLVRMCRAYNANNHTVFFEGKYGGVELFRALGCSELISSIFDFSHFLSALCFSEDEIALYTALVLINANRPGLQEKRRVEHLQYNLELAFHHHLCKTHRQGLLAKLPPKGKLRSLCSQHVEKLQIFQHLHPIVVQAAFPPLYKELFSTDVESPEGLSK
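Using a luciferase readout, inhibitors were identified by reduced reporter activity in Drosophila cells coexpressing a copper-inducible Gal4–ROR gamma fusion and UAS-driven Photinus luciferase, incubated 20 hr after 700 uM copper sulfate.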
TDP1 cell CPT – qHTS for Inhibitors of human tyrosyl-DNA phosphodiesterase 1 (TDP1): qHTS in cells in presence of CPT. AID 686979, 2013. Potency, µM (doses to about 46.2 µM), for the others: at the top dose activity change, negative = growth inhibition, most hits filed as inhibitors. chicken DT40 Tdp1-/-;hTDP1 cells + 20 nM CPT, ATP luminescence, 48 h. 420,000 tested, 12% active; also: potency is read from the fitted curve at half-maximal effect; nearly all actives have a fitted effect of over 55% in size
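Chicken DT40 Tdp1-/- cells complemented with human TDP1, 400 cells/well, exposed to compounds plus 20 nM camptothecin for at least 48 h at 37 C; viability read as ATP content by CellTiter-Glo luminescence.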
ELG1 DNA repair – qHTS screen for small molecules that inhibit ELG1-dependent DNA repair in human embryonic kidney (HEK293T) cells expressing luciferase-tagged ELG1; HEK293T ELG1-luciferase reporter, luminescence, 16 h; DNA damage induced by 5-fluorouridine; Potency, µM (top dose mostly 46.1 µM), without a hit: at the top dose activity change, negative = inhibition, hits mostly inhibitors; 330,000 tested, 2.3% active; also: potency is read from the fitted curve at half-maximal effect; nearly all actives have a fitted effect of over 55% in size
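In this reporter screen, reduction of luminescence relative to DMSO vehicle indicated activity. Compounds and 5-fluorouridine were added together to 2,000 cells per well, incubated for 16 hr at 37 °C, then developed with ONE-Glo.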
IL1B secr inh – qHTS for Inhibitors of Inflammasome Signaling: IL-1-beta AlphaLISA Primary Screen. THP-1 LPS/ATP IL-1B secretion, AlphaLISA, 16 h; hits give low values. activity change, % at 57.5 µM. 360,000 tested, 4.7% active; in the data active = activity change below about -50%; inconclusive = mostly about -30% to -49%
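Secreted IL-1B measured by AlphaLISA bead assay after 16 h compound exposure of THP-1 cells; compounds (final up to 57.5 uM) added 1 h before LPS (250 ng/mL) and ATP (1.25 mM) stimulation; lower signal means less secretion.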
TDP1 cell noCPT – qHTS for Inhibitors of human tyrosyl-DNA phosphodiesterase 1 (TDP1): qHTS in cells in absence of CPT; 420,000 tested, 15% active; Potency, µM (doses to about 46.2 µM), for the others: top-dose activity change, negative = growth inhibition, hits mostly inhibitors; DT40 Tdp1-/- hTDP1 cells, no CPT, ATP luminescence, 48 h; AID 686978, 2013; also: potency is read from the fitted curve at half-maximal effect; nearly all actives have a fitted effect of over 55% in size
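Compound effects on proliferation are scored in DT40 Tdp1-/-;hTDP1 cells in the absence of CPT. ATP levels (CellTiter-Glo luminescence) are recorded after a ≥48 hr, 37 °C incubation.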
An asterisk follows results filed as active; ! = not confirmed by another sample. Rows were chosen to be rich in hits. Some 21% of all compounds tested hit in one or more screens of this group. Unless noted, calls follow the shape of the dose curve; as a rule, active = well fitted curve in the direction sought with a large enough effect; inconclusive = small, poorly fitted or top-dose-only effect, or another doubt; inactive = no such curve, though single readings can be large; an effect the other way counts as inactive or inconclusive. % is scaled to controls: 0 for no effect and ±100 for the full control effect.

Screening CC1O[C@@H](OC2C(COC3OC(CO)C(O)[C@H](O)C3O)OC(OC3CC[C@]4(C)C(CC[C@@]5(C)[C@@H]4CC=C4[C@@H]6CC(C)(C)CC[C@]6(CO)C(O)C[C@]45C)C3(C)C)C(O)C2O)C(O)C(O)C1O (stereo partly drawn) returned TDP1 cell CPT 13.0%, ELG1 DNA repair -1.0%, IL1B secr inh 9.3 and TDP1 cell noCPT 6.6%.
Screening Cc1ccccc1NC(=S)NCc1ccc(F)cc1 returned Gal4-VP16 FLuc 6.31µM*, RORgamma inh 7.08µM*, TDP1 cell CPT 1.7%, ELG1 DNA repair 2.9%, IL1B secr inh -17.2 and TDP1 cell noCPT inconclusive.
CCOc1ccc(NC(=O)CN2C(=O)C3(SCC(=O)N3c3ccc(F)cc3)c3ccccc32)cc1 (stereo not drawn) was read as TDP1 cell CPT 23.1µM* and TDP1 cell noCPT inconclusive.
Screening CCOc1ccc(NC(=O)CSc2nc3nc(C)cc(C)n3n2)cc1 returned Gal4-VP16 FLuc 11.2µM*, RORgamma inh inconclusive, TDP1 cell CPT inconclusive, ELG1 DNA repair -1.9%, IL1B secr inh -8.1 and TDP1 cell noCPT inconclusive.
O=C(N/N=C/c1ccccc1O)c1ccncc1 was read as Gal4-VP16 FLuc 2.82µM*, RORgamma inh 3.16µM*, TDP1 cell CPT 4.61µM*!, ELG1 DNA repair -14.4%, IL1B secr inh 110.1 and TDP1 cell noCPT 3.66µM*.
For Clc1cccc(OCCN2CCN(CCOc3cccc(Cl)c3)CC2)c1 the results were Gal4-VP16 FLuc -23.0%, RORgamma inh 30.0%, TDP1 cell CPT 2.91µM*, ELG1 DNA repair inconclusive, IL1B secr inh -85.4* and TDP1 cell noCPT 2.31µM*.
Screening CCOCCCn1c(SCC(=O)Nc2ccc(C(C)C)cc2)nc2c(sc3ccccc32)c1=O returned TDP1 cell CPT -23.2% and TDP1 cell noCPT inconclusive.
Screening COCC(=O)N1CCC(Oc2ccc(C(=O)NC3Cc4ccccc4C3)cc2)CC1 returned Gal4-VP16 FLuc 2.3%, RORgamma inh 0.4%, TDP1 cell CPT -26.1%, ELG1 DNA repair 0.0%, IL1B secr inh inactive and TDP1 cell noCPT -29.8%.
C/C(=N\NC(=O)COc1ccccc1[N+](=O)[O-])c1cccs1 was read as Gal4-VP16 FLuc -12.4%, RORgamma inh 18.0%, TDP1 cell CPT -22.6%, ELG1 DNA repair inconclusive, IL1B secr inh 35.1 and TDP1 cell noCPT inconclusive.
`Cc1cc([N+](=O)[O-])ccc1N1C(=O)c2ccc(C(=O)Nc3ccccc3C(=O)O)cc2C1=O` gave Gal4-VP16 FLuc -5.0%, RORgamma inh 9.7%, TDP1 cell CPT -0.3%, ELG1 DNA repair 6.2%, IL1B secr inh 16.0 and TDP1 cell noCPT 5.7%.
CN(C)c1cc2c(cc1NC(=O)c1ccc(F)cc1)n(C)c(=O)n2C was read as TDP1 cell CPT inconclusive and TDP1 cell noCPT 23.1µM*.
For O=C1NC[C@H](Cc2ccccc2)N(C[C@@H]2CCCN2C[C@H](Cc2ccc(O)cc2)N2C[C@H](Cc3ccccc3)N(CCc3ccccc3)C(=O)C2=O)C1=O the results were TDP1 cell CPT inconclusive, IL1B secr inh -80.2* and TDP1 cell noCPT -29.7%.
`COc1ccc(CC(=O)Nc2nc(-c3cccnc3)cs2)cc1` gave Gal4-VP16 FLuc -1.1%, RORgamma inh inconclusive, TDP1 cell CPT inconclusive, ELG1 DNA repair 6.6%, IL1B secr inh 16.8 and TDP1 cell noCPT 25.9µM*.
Cn1c(=O)c2c(ncn2CC(COCc2ccc(Cl)cc2)OCc2ccc(Cl)cc2)n(C)c1=O (stereo not drawn) was read as Gal4-VP16 FLuc inconclusive, RORgamma inh -42.0%, TDP1 cell CPT 23.1µM*, ELG1 DNA repair inconclusive, IL1B secr inh -14.5 and TDP1 cell noCPT 14.6µM*.
COCCN1C(=O)N(c2cccc(C)c2)C(=O)C1CC(=O)Nc1ccc(OC)cc1 (stereo not drawn) was read as TDP1 cell CPT -18.4%, ELG1 DNA repair 6.5%, IL1B secr inh 0.0 and TDP1 cell noCPT 13.1%.
For Clc1ccc(/C=N/Nc2nnc(-c3ncc[nH]3)c3ccccc23)cc1 the results were Gal4-VP16 FLuc 3.16µM*, RORgamma inh 1.26µM*, TDP1 cell CPT inconclusive, ELG1 DNA repair 0.0%, IL1B secr inh 22.0 and TDP1 cell noCPT 20.6µM*.
Screening CCNc1oc(/C=C/c2ccc(OCC)cc2)nc1C#N returned Gal4-VP16 FLuc -16.0%, RORgamma inh 23.4%, TDP1 cell CPT 7.31µM*, ELG1 DNA repair inconclusive, IL1B secr inh -1.1 and TDP1 cell noCPT 8.2µM*.
For Cc1ccc(NC(=S)C2=C(O)c3sccc3N(C)S2(=O)=O)cc1 the results were Gal4-VP16 FLuc 15.8µM*, RORgamma inh 12.6µM*, TDP1 cell CPT inconclusive, ELG1 DNA repair 4.1%, IL1B secr inh 12.8 and TDP1 cell noCPT inconclusive.
CC(=O)Nc1ccc2nc(NC(=O)c3ccc([N+](=O)[O-])s3)sc2c1 was read as Gal4-VP16 FLuc inconclusive, RORgamma inh 34.7% and ELG1 DNA repair -7.9%.
Screening C/C(=N\NC(=O)c1ccccc1)c1ccccc1Br returned Gal4-VP16 FLuc 6.31µM*, RORgamma inh 3.55µM*, TDP1 cell CPT 0.82µM*, ELG1 DNA repair inconclusive, IL1B secr inh 0.0 and TDP1 cell noCPT 0.651µM*.
`CCOC(=O)C1CCN(C(=O)Cn2c(-c3cccs3)cc3cc(Cl)ccc32)CC1` gave TDP1 cell CPT 14.6µM* and TDP1 cell noCPT 20.6µM*.
`COC(=O)Nc1nnc(-c2ccccc2OC)s1` gave Gal4-VP16 FLuc -2.7%, RORgamma inh -30.6%, TDP1 cell CPT -17.7%, ELG1 DNA repair inconclusive, IL1B secr inh 19.2 and TDP1 cell noCPT inconclusive.
Screening O=C(CNC(=O)c1cccc(-n2cccc2)c1)Nc1ccccc1Br returned TDP1 cell CPT -18.8%, IL1B secr inh inconclusive and TDP1 cell noCPT -31.1%.
`CCc1ccc(NC(=O)c2sc(-n3nc(C)c(Cc4ccc(OC)cc4)c3C)nc2C)cc1` gave TDP1 cell CPT -10.7% and TDP1 cell noCPT -14.3%.
For CCOc1ccc(-c2cc3c(=O)n(CC(=O)NCc4ccc(F)cc4)ccn3n2)cc1 the results were TDP1 cell CPT -13.2% and TDP1 cell noCPT -4.5%.
Screening CC(Sc1nc2cc([N+](=O)[O-])ccc2n1-c1cccc(C(F)(F)F)c1)C(=O)NC(N)=O (stereo not drawn) returned Gal4-VP16 FLuc 20µM*, RORgamma inh 12.6µM*, TDP1 cell CPT inconclusive, ELG1 DNA repair 0.6%, IL1B secr inh 9.7 and TDP1 cell noCPT inconclusive.
Screening O=C1CCCC/C1=N\Nc1ccc(C2CCCCC2)cc1 returned Gal4-VP16 FLuc -11.0%, RORgamma inh -14.4% and ELG1 DNA repair inconclusive.

Screens from PubChem BioAssay.
